Screens (PubChem BioAssay)
PPC-1+TRAIL kill: compounds killing PPC-1 cancer cells with TRAIL present, primary screen, TRAIL potentiator project, ATPLite luminescence, uHTS | PPC-1 cells + TRAIL, ATPLite viability luminescence | cell killing (% activity), % at 4 µM or 5 µM | 220,000 tested, 0.41% active | AID 1443, 2008;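 active = cell killing above 50% in the first pass at 4 µM, then a duplicate retest at 5 µM averaging 50% or more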
Peg3 prom inh: Peg3 promoter-driven luciferase inhibitors, primary screen, cell-based, HeLa, luciferase luminescence; inhibition, % at 20 µM; 360,000 tested, 1.7% active; HeLa PEG-Prom luciferase reporter, overnight;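 active = inhibition of at least 50% at 20 µM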
HIF-2a inh: HIF-2a reporter inhibitors, primary screen, luminescence, 786-0 RCC cells | inhibition, % at 18.8 µM | 786-0 RCC cells HIF-2a reporter, luciferase luminescence, overnight | 360,000 tested, 0.72% active;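 active = inhibition of the luminescence signal of 40% or more relative to plate controls, in a single-dose primary screen at 18.75 µM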
C8 TRAIL sens: viability loss with TRAIL in NB7+C8 cells, primary screen, TRAIL sensitizer project, cell-based, ATPlite luminescence; inhibition (viability loss, TRAIL sensitization), % at 10 µM; 360,000 tested, 1% active; AID 624354, 2012;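 active = compounds causing at least 50% loss of cell viability in the single-dose screen, relative to plate controls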
KKLEB tox: cytotoxicity in KKLEB CF airway cells, primary screen, cytotoxicity control for CF NF-kB inhibitor project, cell-based, uHTS, fluorescence assay plates; 360,000 tested, 0.36% active; activity change (cytotoxicity), % at 5 µM; AID 602141, 2011; KKLEB CF airway cells viability, ATPlite luminescence, overnight; stronger effect = lower value; cells stimulated with P. aeruginosa culture filtrate;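 active = corrected activity change at or below -50% at 5 µM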
CF NFkB inh: inhibitors of PAF-induced NF-kB signaling, primary screen, cell-based, GFP fluorescence, uHTS; KKLEB NF-kB-GFP reporter, GFP fluorescence overnight; inhibition, % at 5 µM; 360,000 tested, 0.86% active;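 active = at least 50% inhibition at 5 µM, scaled per plate between neutral and stimulator controls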;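 also: PAF is a Pseudomonas aeruginosa culture filtrate used as stimulus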
CF NFkB conf: inhibitors of PAF-induced NF-kB signaling, retest, confirmation, cell-based, GFP fluorescence, single concentration; shares compounds with CF NFkB inh; KKLEB CF airway cells, overnight; inhibition, % at 5 µM; 1,300 tested, 64% active; in the data active = inhibition above about 40%;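 also: stimulus PAF is a Pseudomonas aeruginosa filtrate and not platelet activating factor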
Hits are given with their value; - = inactive; . = no result shown. Shown are actives, neighbours in structure and some others; about 3.1% of the full set was active somewhere.

SMILES	PPC-1+TRAIL kill	Peg3 prom inh	HIF-2a inh	C8 TRAIL sens	KKLEB tox	CF NFkB inh	CF NFkB conf
Cc1ccc(S(=O)(=O)Nc2ccc3cc([N+](=O)[O-])ccc3c2[N+](=O)[O-])cc1	.	-	-	-	-	50	75
CC(=O)Nc1ccc(-c2ccnc3c2CC(C)(C(=O)NCc2ccco2)O3)cc1 (configuration not stated)	.	-	-	-	-	-	.
Cc1ccc(S(=O)(=O)N(C)c2ccccc2C(=O)Nc2c(F)cccc2F)cc1	.	-	-	-	-	-	.
Cc1[nH]nc2ncc(C(=O)c3ccccc3O)cc12	-	-	-	-	-	85.9	94.0
CCC1CSC(=Nc2ccc(C)cc2)N1C(=O)CN1C(=O)NC2(CCCC2)C1=O (configuration not stated)	.	-	-	-	-	-	.
COc1ccc(OC)c(NC(=O)CN2C(=O)C(C)N(c3ccc(C)cc3)C2=O)c1 (configuration not stated)	.	-	-	-	-	-	.
CCCOc1cccc(C2C(C(=O)c3cc4ccccc4o3)=C(O)C(=O)N2c2cc(C)on2)c1 (configuration not stated)	.	-	-	-	-	66.1	-
O=C1CC(=O)OC(c2ccc([N+](=O)[O-])cc2)O1	.	102.8	85.9	-	-	90.2	111.3
Cc1ccc(NC(=O)/C=C/c2ccco2)nc1	-	-	-	-	-	65	73
CC(C)c1onc(C(=O)N2CCN(c3ccccc3)CC2)c1[N+](=O)[O-]	-	-	-	-	-	-	.
O=C1NC(c2cccc(OCc3ccccc3)c2)Nc2ccccc21 (configuration not stated)	.	-	-	-	-	-	.
CC1(C(=O)NS(=O)(=O)Cc2cccc(Cl)c2)CCN1C(=O)C1CCCCC1 (configuration not stated)	.	-	-	-	-	-	.
O=c1[nH]c(C2CCN(S(=O)(=O)c3ccc(F)cc3)CC2)nc2c1nnn2Cc1ccc2c(c1)OCCO2	.	-	-	-	-	-	.
Cc1ccc(CCC(=O)Nc2ncc(Cc3cccc(Cl)c3Cl)s2)o1	-	-	-	-	-	52.2	78.4
COc1ccc(N(CCCN2C(=O)c3cccc4cccc(c34)C2=O)C(=O)c2ccncc2)cc1	-	-	-	-	-	50.1	45.3
Cc1cc(C)c(S(=O)(=O)N2CCN(S(=O)(=O)N3CCOCC3)CC2)c(C)c1	.	-	-	-	-	-	.
Oc1c(C(c2ccccc2)N2CCCCC2)ccc2ccccc12 (configuration not stated)	.	-	-	-	-	68.1	-
CN(Cc1cnn(Cc2ccccc2)c1)C(=O)CN=C1NS(=O)(=O)c2ccccc21	.	-	-	-	-	-	.
COc1ccc(-c2cc(C(F)(F)F)nc(N3CCN(c4ccc(F)cc4)CC3)n2)cc1OC	-	-	-	-	-	54.1	41.1
O=C1c2cccc3cccc(c23)C(=O)N1c1ccccn1	-	-	-	-	-	-	.
Cc1ccc(C(C)C)c(OCC(=O)NNC(=O)Cn2[nH]c(=O)c3ccccc3c2=O)c1	.	-	-	-	-	-	.
Nc1c(Cl)c(Cl)nc(C(=O)N/N=C/c2cccnc2)c1Cl	-	-	-	-	-	51.0	-
Cc1cc(C(=O)N/N=C/c2ccncc2)c(C)o1	-	-	-	-	-	-	.
COc1ccc(NC(=O)COC(=O)CCc2ccc(S(=O)(=O)N3CCOCC3)cc2)c(OC)c1	.	-	-	-	-	-	.
Cc1ccc(C)c(CC(=O)N2CCCC(c3cc(C(=O)NCc4ccccc4)no3)C2)c1 (configuration not stated)	.	-	-	-	-	-	.
SMILES	PPC-1+TRAIL kill	Peg3 prom inh	HIF-2a inh	C8 TRAIL sens	KKLEB tox	CF NFkB inh	CF NFkB conf
CCCCn1c(N)c(N(CC(C)C)C(=O)c2cc3c(s2)CCCCC3)c(=O)[nH]c1=O	.	-	-	-	-	-	.
COc1ccccc1[C@]1(C)ON(c2ccccc2C(F)(F)F)C1=O	.	81.9	-	-	-	55.5	70.2
CCCCNC(=O)NC1(C(F)(F)F)Oc2ccccc2O1	-	-	-	-	-	-	.
COc1cc(OC)nc(Nc2nc(C(N)c3ccccc3Cl)cs2)n1 (configuration not stated)	.	-	-	-	-	50	-
CCOc1cc2c(cc1O)C(=NOC)CC1C2CCC2(C)C(O)CCC12 (configuration not stated)	.	-	-	-	-	51.5	75.7
N=c1c(S(=O)(=O)c2ccc(Br)cc2)cc2c(=O)n3ccccc3nc2n1Cc1ccco1	.	-	-	-	-	82	-
O=C(Nc1cc(Cl)ccc1Cl)c1ccco1	.	-	-	-	-	-	.
Clc1ccc(Cn2ncc3c(N4CCN(c5ccccc5)CC4)ncnc32)cc1	.	91.8	-	73.5	-	90.6	99.7
O=C(Nc1ccccc1SC(=O)c1ccccc1)c1ccccc1	.	-	-	-	-	-	.
CC(C)=CCC[C@H](C)C[C@@H]1Cc2[nH]c(=S)[nH]c(=O)c2[C@@H](c2ccc(F)cc2)O1	.	.	-	-	.	.	.
C[C@]12CC[C@@H]3c4ccc(O)cc4[C@@H](O)C[C@H]3[C@@H]1CC[C@@H]2O	-	.	.	.	.	.	.
O=C(CNC(=O)C1COc2ccccc2O1)Nc1ccc(F)c(F)c1 (configuration not stated)	.	-	-	-	-	-	.
COc1ccc(C2C3=C(Nc4ncnn42)c2ccccc2CCC3)cc1 (configuration not stated)	-	-	-	-	-	-	.
C/C(=N\OCC(=O)Nc1ccccc1C(=O)O)c1cccs1	-	-	-	-	-	-	.
COc1cc(CN(C)C)cc(C=O)c1O	-	-	-	-	-	-	.
COc1ccc(-c2noc(CCC(=O)NC3CCCCC3)n2)cc1OC	-	-	-	-	-	-	.
CC1(C)O[C@@H]2C[C@H]3[C@@H]4C[C@H](F)C5=CC(=O)C=C[C@]5(C)[C@@]4(F)[C@@H](O)C[C@]3(C)[C@]2(C(=O)CO)O1	-	-	-	-	-	73	-
c1ccc(-c2nc3nonc3nc2-c2ccccc2)cc1	-	-	-	-	-	72.2	65.7
O=C(/C=C/c1cccs1)Nc1cccc(NC(=O)/C=C/c2cccs2)n1	-	-	-	73.1	-	58.1	63.7
CC(=O)NC(CC(C)C)C(=O)NC(Cc1ccccc1)C(=O)CCl (configuration not stated)	.	-	-	-	-	51.7	55.7
